This is a sample that favours compounds with a hit; in the whole collection about 2.8% have one here.
SENP7 block: SENP7 protease inhibitors, primary screen, biochemical, luminescence, uHTS; Sentrin-specific protease 7 (Homo sapiens), Q9BQF6; recombinant SENP7, Z-RLRGG-aminoluciferin luminescence, 40 min; inhibition, % at 5 µM; hit rate 1.5% among 330,000;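 active = inhibition above about 50% at the single test dose, limit read from the data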;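 also: plate controls were DMSO with enzyme for no effect and no enzyme buffer wells for full effect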
SENP8 block-1: human SENP8 protease inhibitors, primary screen, biochemical, fluorescence, Nedd8 protein substrate, uHTS; Sentrin-specific protease 8 (Homo sapiens), Q96LD8; recombinant SENP8; inhibition, % at 20 µM; hit rate 0.64% among 360,000; AID 602440, 2012; in the data active = inhibition mostly above about 40%, no sharp cut-off; inactive = mostly below about 27%
Target sequence (Q96LD8 whole entry, looked up): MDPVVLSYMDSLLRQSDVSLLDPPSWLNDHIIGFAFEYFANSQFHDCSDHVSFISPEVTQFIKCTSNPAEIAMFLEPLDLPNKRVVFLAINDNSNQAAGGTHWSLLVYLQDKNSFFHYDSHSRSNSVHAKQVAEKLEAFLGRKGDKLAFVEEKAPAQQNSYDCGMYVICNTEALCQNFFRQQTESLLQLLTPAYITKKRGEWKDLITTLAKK
HSP90 refold inh: HSP90 inhibitors, primary screen, cell lysate, luminescence; Rabbit reticulocyte lysate, luciferase refolding luminescence, 3 h; inhibition, % at 5.6 µM; hit rate 0.91% among 290,000;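 active = inhibition above the screen-wide mean plus 3 SD, computed separately per campaign, cut at about 16% in these data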;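 also: 0% = DMSO wells and 100% = 60 µM geldanamycin wells; inhibitors lower the luminescence because luciferase stays unfolded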
SENP6 inh: SENP6 protease inhibitors, primary screen, biochemical, luminescence, uHTS; Recombinant SENP6 catalytic domain, aminoluciferin luminescence; inhibition, % at 10 µM; hit rate 1.8% among 330,000; AID 2599, 2010;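 active = inhibition above about 50% at the single tested dose, limit read from the data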;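 also: plate controls were DMSO wells with enzyme for no effect and DMSO wells lacking enzyme for full effect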
SENP8 block-2: SENP8 protease inhibitors, primary screen, biochemical, luminescence | Sentrin-specific protease 8 (Homo sapiens), Q96LD8 | inhibition, % at 10 µM | purified SENP8, Z-RLRGG-aminoluciferin cleavage | AID 2540, 2010 | hit rate 1.2% among 330,000; in the data active = inhibition above about 50%
SENP8 confirm: SENP8 protease inhibitors, retest, confirmation, biochemical, luminescence, single concentration; inhibition, % at 12.5 µM; Recombinant SENP8, Z-RLRGG-aminoluciferin luminescence, 60 min; shares compounds with SENP7 block; AID 488912, 2010; hit rate 40% among 6,200;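 active = mean inhibition across replicates above about 50%, limit read from the data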
SENP6 confirm: SENP6 protease inhibitors, confirmation, biochemical, luminescence, single concentration. shares compounds with SENP7 block. recombinant SENP6, Z-RLRGG-aminoluciferin luminescence. inhibition, % at 12.5 µM. hit rate 58% among 6,200
SENP7 confirm: SENP7 protease inhibitors, retest, confirmation, biochemical, luminescence, single concentration | recombinant SENP7, Z-RLRGG-aminoluciferin luminescence, 40 min | shares compounds with SENP7 block | hit rate 69% among 6,200 | AID 488917, 2010 | inhibition, % at 12.5 µM
Casp3 select: caspase-3 protease inhibitors, confirmation, selectivity assay for SENP inhibitor project, biochemical, single concentration | inhibition, % at 12.5 µM | hit rate 60% among 6,200 | purified caspase-3, Z-DEVD-aminoluciferin luminescence, 60 min | shares compounds with SENP7 block;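 active = mean inhibition above about 50%, limit read from the data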;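 also: plate controls were enzyme with DMSO for no effect and wells without caspase-3 for full effect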
Target sequence (P42574 28-227 limits assumed): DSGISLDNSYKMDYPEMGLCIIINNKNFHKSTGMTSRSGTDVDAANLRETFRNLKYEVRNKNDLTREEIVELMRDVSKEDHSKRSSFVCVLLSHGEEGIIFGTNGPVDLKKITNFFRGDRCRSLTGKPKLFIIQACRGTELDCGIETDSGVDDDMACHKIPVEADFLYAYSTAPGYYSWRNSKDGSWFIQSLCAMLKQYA
Luc interf: luminescence interference (SENP counter-screen); inhibition, % at 12.5 µM; hit rate 39% among 6,200; AID 488919; shares compounds with SENP7 block; Pre-incubated SENP8/Z-RLRGG-aminoluciferin, luciferase luminescence interference;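 active = mean inhibition above about 50% when retested at one dose, limit read from the data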;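 also: plate controls were DMSO wells with completed reaction for no effect and substrate without enzyme for full effect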
* hit, by the source's call; i = inactive; . = not tested or not shown.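 The calls were made as follows, unless noted: active = mean inhibition above about 50% in the one-dose retest (limit read from the data); inactive = the rest.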

SMILES | SENP7 block | SENP8 block-1 | HSP90 refold inh | SENP6 inh | SENP8 block-2 | SENP8 confirm | SENP6 confirm | SENP7 confirm | Casp3 select | Luc interf
N=C1S/C(=C\c2ccccc2F)C(=O)N1c1ccc(F)cc1 | -15 | 1 | -2 | 5 | -10 | . | . | . | . | .
CC(C)(C)c1ccc(-c2ncccc2O)cc1 | 12 | -90 | -2 | -19 | -6 | . | . | . | . | .
Cc1ccccc1-c1nc2sc(C)c(C)c2c(=O)o1 | 83* | 21 | -3 | 77* | 61* | 38 | 39 | 35 | 48 | 13
C=CCOc1ccccc1CNc1cccc(F)c1 | -8 | -9 | -4 | -34 | -15 | . | . | . | . | .
COc1ccc(C(=O)Nc2ccc3nc(C)sc3c2)cc1OC | 73* | 0 | -2 | -7 | 42 | 57* | 57* | 87* | 80* | 71*
CC(C)c1ccc(Nc2ncccc2C(=O)O)cc1 | 98* | 10 | 6 | 95* | 95* | 6 | 6 | 10 | 3 | 4
CCn1c(O)c(C=Nc2ccccc2)sc1=S | 70* | . | -2 | 81* | 69* | 44 | 51* | 96* | 61* | 11
CS(=O)(=O)N1CCN(c2ccc(NC(=O)c3ccc([N+](=O)[O-])o3)cc2)CC1 | . | 39 | -1 | . | . | . | . | . | . | .
CCOC(=O)N/N=C\c1ccc(OC(=O)c2ccc3c(c2)OCO3)cc1 | 72* | 9 | 2 | 66* | 58* | -14 | -13 | 13 | 3 | 22
Fc1ccc(C2Nc3cccc4cccc(c34)N2)cc1 | -4 | 34 | 1 | 15 | 1 | . | . | . | . | .
COC(=O)c1ccc(-c2nc3cc(Cl)c(N)cc3s2)cc1 | 97* | -409 | 9 | 63* | 28 | -18 | -4 | 18 | 38 | -5
N/C(=N\N=C\c1ccc(O)cc1)c1nonc1N | 98* | 7 | 0 | 93* | 95* | 97* | 98* | 102* | 98* | 96*
Nc1ccc2nc(-c3cc(Cl)c(N)c(Cl)c3)[nH]c2c1 | 77* | -329 | -5 | 87* | 64* | -20 | 73* | 94* | 82* | 76*
COC(=O)c1c(-c2ccccc2)csc1NC(=O)c1ccco1 | -7 | -235 | -3 | -11 | -10 | . | . | . | . | .
O=C(CSc1nc2ccccc2[nH]1)c1c[nH]c2ccccc12 | 3 | 26 | -3 | -10 | -4 | . | . | . | . | .
O=C(Nc1ccccc1)C(=O)c1c[nH]c2ccccc12 | 97* | 2 | 5 | 93* | 89* | 86* | 90* | 100* | 85* | 38
O=C(c1cccnc1)N1CCN(c2ccccc2Cl)CC1 | -12 | . | 0 | -24 | 2 | . | . | . | . | .
Cc1ccc(-c2noc(-c3ccccc3Br)n2)cc1 | 90* | 16 | -5 | 76* | 80* | 64* | 64* | 85* | 70* | 65*
O=C(CSc1ccccn1)c1ccc2c(c1)OCO2 | 73* | 12 | 3 | 84* | 54* | 41 | 70* | 92* | 84* | 75*
O=C1/C(=C/c2cccc(F)c2)CSc2sccc21 | 8 | 27 | -1 | -23 | -11 | . | . | . | . | .
Cc1noc(C)c1COC(=O)c1ccc2c(c1)OCO2 | 0 | 8 | 2 | -18 | -7 | . | . | . | . | .
CC(=O)OC(C(=O)Nc1nccs1)c1ccccc1 (stereo not given) | 1 | 13 | 7 | 1 | 5 | . | . | . | . | .
CC(C)OCCCNC(=O)COCC(=O)Nc1ccc(OCCc2ccccc2)cc1 | 2 | 3 | 0 | -11 | 0 | . | . | . | . | .
Nn1c(SCc2ccccc2)nc2c(cnn2-c2ccccc2)c1=O | 43 | 9 | 0 | 62* | 22 | 23 | 14 | 64* | 32 | 17
COc1ccc(-n2c(C)cc(C(=O)COC(=O)c3ccc(O)cc3O)c2C)cc1 | 1 | 4 | . | 5 | -1 | . | . | . | . | .
SMILES | SENP7 block | SENP8 block-1 | HSP90 refold inh | SENP6 inh | SENP8 block-2 | SENP8 confirm | SENP6 confirm | SENP7 confirm | Casp3 select | Luc interf
Cc1cc(NC(=O)c2ccccc2[N+](=O)[O-])ccc1Br | -1 | 10 | 0 | -26 | -3 | . | . | . | . | .
O=C(OCC(=O)c1ccc(S(=O)(=O)N2CCCC2)cc1)C1=COCCO1 | -5 | 14 | 1 | -11 | -3 | . | . | . | . | .
O/N=C/c1ccc(OCc2ccccc2)c(Cl)c1 | 59* | 7 | 0 | 86* | 64* | 8 | 72* | 90* | 41 | 76*
O=c1c2ccccc2cnn1-c1ccc(Cl)cc1 | 57* | -4 | 2 | 59* | 34 | 23 | 62* | 73* | 79* | 33
Cc1ccc(O)c(NC(=O)c2noc3c2CCCCC3)c1 | 80* | -4 | 5 | -43 | 76* | 30 | 24 | 46 | 21 | 41
Cc1c(C(=O)c2ccc([N+](=O)[O-])cc2)c(=O)n(C)c(=O)n1C | 7 | 19 | 0 | -14 | -1 | . | . | . | . | .
Oc1ccccc1C1=Nc2nc3ccccc3n2C(c2ccccc2)C1 (stereo not given) | 71* | -407 | -1 | 79* | 59* | 23 | 23 | 37 | 49 | 34
Cc1ccsc1C1NC(=O)c2c(sc3c2CCCC3)N1 (stereo not given) | 54* | -241 | -1 | 74* | 48 | 32 | 68* | 82* | 53* | 22
CCCCOc1ccc(CSc2ncn[nH]2)cc1 | 17 | 8 | 1 | 46 | 9 | . | . | . | . | .
COCCn1c(N)c(C#N)c2nc3ccccc3nc21 | 25 | -313 | 8 | 47 | 23 | . | . | . | . | .
O=C(CCC(=O)Nc1ccccc1)NNS(=O)(=O)c1ccc(Cl)cc1 | -2 | 9 | -5 | 12 | -3 | . | . | . | . | .

Compound activity deposited in PubChem by several laboratories.
